Values joined by “and” are separate entries in the source; they are usually repeats but may differ in a detail not shown here. Identical values can stand only once. Screen size: about 5,500 compounds; about 2,000 (36%) were called active. Inconclusive results (about 18%) are left out. No stated cut-off is given here; in the data, active means normalized growth mostly below about 0.91 (no sharp cut-off); inconclusive means no clear call, values can overlap the other calls; inactive means mostly above about 0.92. This is one part of the list.
Experiment: chemical genetic growth profiling, strain panel (AID 1159580);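 further: tested at 20 µM; growth read once vehicle control cultures reached saturation at 30 °C; 1 = growth at the plate median or of vehicle wells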
Details: S. cerevisiae deletion strains, growth OD

Measured: normalized growth

CC(C)(C)NCC(O)c1ccc(O)c(CO)c1 (stereo not given)
inactive: locus YAL013W, strain DEP1, stronger effect = lower value 1 and 1.04 | locus YAL021C, strain ccr4, stronger effect = lower value 1.02 | locus YAL026C, strain drs2, stronger effect = lower value 1.02 | locus YAL030W, strain snc1, stronger effect = lower value 1.02 | locus YAL040C, strain CLN3, stronger effect = lower value 0.991 and 1.01 | locus YBL061C, strain skt5, stronger effect = lower value 1.02 | locus YBR009C, strain hhf1, stronger effect = lower value 0.998 | locus YBR021W, strain FUR4, stronger effect = lower value 1.01 | locus YBR023C, strain chs3, stronger effect = lower value 1.01 | locus YBR171W, strain sec66, stronger effect = lower value 1.02 | locus YBR229C, strain ROT2, stronger effect = lower value 1 | locus YBR231C, strain swc5, stronger effect = lower value 1.01 | locus YBR279W, strain paf1, stronger effect = lower value 1.01 | locus YCL011C, strain gbp2, stronger effect = lower value 0.998 | locus YCL016C, strain dcc1, stronger effect = lower value 1.02 | locus YCL029C, strain bik1, stronger effect = lower value 1.01 | locus YCL061C, strain MRC1 (second series), stronger effect = lower value 1 and 1.01 | locus YCL061C, strain MRC1, stronger effect = lower value 1 | locus YCL069W, strain vba3, stronger effect = lower value 1.02 | locus YCR088W, strain abp1, stronger effect = lower value 1.01 | locus YDL005C, strain med2, stronger effect = lower value 1.01 | locus YDL035C, strain GPR1, stronger effect = lower value 1.04 | locus YDL040C, strain nat1, stronger effect = lower value 1 | locus YDL074C, strain BRE1, stronger effect = lower value 1.06 | locus YDL101C, strain DUN1, stronger effect = lower value 1.01 | locus YDL134C, strain PPH21, stronger effect = lower value 1 | locus YDL185W, strain tfp1, stronger effect = lower value 1.02 | locus YDL192W, strain arf1, stronger effect = lower value 1.02 | locus YDR001C, strain nth1, stronger effect = lower value 1.01 | locus YDR069C, strain doa4, stronger effect = lower value 0.998 | locus YDR101C, strain arx1, stronger effect = lower value 0.972 | locus YDR137W, strain rgp1, stronger effect = lower value 1.01 | locus YDR150W, strain NUM1, stronger effect = lower value 1.01 | locus YDR159W, strain sac3, stronger effect = lower value 0.99 | locus YDR162C, strain NBP2, stronger effect = lower value 1.03 | locus YDR195W, strain ref2 0.99 | locus YDR297W, strain sur2, stronger effect = lower value 1.01 | locus YDR318W, strain mcm21, stronger effect = lower value 1.02 | locus YDR334W, strain swr1, stronger effect = lower value 0.995 | locus YDR335W, strain msn5, stronger effect = lower value 1.02 | locus YDR363W, strain ESC2, stronger effect = lower value 1.03 | locus YDR388W, stronger effect = lower value 1.02 | locus YDR392W, strain spt3, stronger effect = lower value 0.981 | locus YDR502C, strain sam2, stronger effect = lower value 1.02 | locus YEL003W, strain gim4, stronger effect = lower value 1.01 | locus YEL037C, strain rad23, stronger effect = lower value 1.01 | locus YEL061C, strain CIN8 (second series), stronger effect = lower value 1 | locus YEL061C, strain CIN8, stronger effect = lower value 1.01 | locus YER002W, strain NOP16, stronger effect = lower value 0.988 and 1.03 | locus YER015W, strain faa2, stronger effect = lower value 1.02 | locus YER016W, strain bim1, stronger effect = lower value 1.03 | locus YER110C, stronger effect = lower value 1.02 | locus YER111C, strain swi4, stronger effect = lower value 1.01 | locus YER155C, strain BEM2 (second series), stronger effect = lower value 0.982 | locus YER155C, strain BEM2, stronger effect = lower value 1.01 | locus YER167W, strain BCK2, stronger effect = lower value 1.02 | locus YFR010W, strain ubp6, stronger effect = lower value 1.01 | locus YGL078C, strain dbp3, stronger effect = lower value 1.03 | locus YGL086W, strain mad1, stronger effect = lower value 1.01 | locus YGL167C, strain pmr1, stronger effect = lower value 1.02 | locus YGL173C, strain kem1, stronger effect = lower value 1.01 | locus YGL227W, strain vid30, stronger effect = lower value 0.989 | locus YGL240W, strain doc1, stronger effect = lower value 1.02 | locus YGL248W, strain PDE1, stronger effect = lower value 0.998 | locus YGL253W, strain hxk2, stronger effect = lower value 1.01 | locus YGR078C, strain PAC10, stronger effect = lower value 1.02 | locus YGR135W, strain pre9, stronger effect = lower value 1.06 | locus YGR229C, strain SMI1, stronger effect = lower value 1.02 and 1.05 | locus YGR252W, strain gcn5, stronger effect = lower value 1.12 | locus YHR013C, strain ard1, stronger effect = lower value 1.01 | locus YHR027C, strain rpn1, stronger effect = lower value 1.01 | locus YHR030C, strain SLT2, stronger effect = lower value 1.01 and 1.03 | locus YHR079C, strain IRE1 (second series), stronger effect = lower value 1.01 | locus YHR079C, strain IRE1, stronger effect = lower value 1.03 | locus YHR094C, strain hxt1, stronger effect = lower value 1.02 | locus YHR129C, strain ARP1, stronger effect = lower value 1.02 | locus YHR142W, strain chs7, stronger effect = lower value 1 | locus YHR200W, strain rpn10, stronger effect = lower value 1.02 | locus YIL066C, strain RNR3, stronger effect = lower value 1.01 | locus YIL073C, strain SPO22, stronger effect = lower value 1.1 | locus YIL125W, strain kgd1, stronger effect = lower value 1.01 | locus YIR030C, strain dcg1, stronger effect = lower value 1.02 | locus YJL092W, strain hpr5, stronger effect = lower value 1.01 | locus YJL095W, strain BCK1 (second series), stronger effect = lower value 1.03 | locus YJL095W, strain BCK1, stronger effect = lower value 1.01 and 1.03 | locus YJL115W, strain asf1, stronger effect = lower value 1.04 | locus YJL129C, strain trk1, stronger effect = lower value 1 | locus YJL134W, strain LCB3, stronger effect = lower value 1.02 | locus YJL154C, strain vps35, stronger effect = lower value 1.02 | locus YJL164C, strain tpk1, stronger effect = lower value 1 | locus YJL166W, strain qcr8, stronger effect = lower value 0.999 | locus YJL168C, strain set2, stronger effect = lower value 1.01 | locus YJL187C, strain SWE1 (second series), stronger effect = lower value 0.996 | locus YJR043C, strain POL32, stronger effect = lower value 1.03 | locus YJR066W, strain TOR1, stronger effect = lower value 0.979

— PubChem BioAssay AID1159580 (chemical genetic matrix, 2015)
